The panel holds about 83,000 compounds, 20% with a hit somewhere; the sample as a whole holds those more often.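 96-well plates, one dose, 48 hours. Percent growth reported; active if below 10.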 A number with no mark means an inactive call. The source made the active and inactive calls.

The subject of this assay is OVCAR-3 ovarian. Put plainly: NCI-60 one-dose screen, 48 h (100 = growth as untreated, 0 = no growth, -100 = all killed). To be noted: 10 µM unless noted. As for the experimental part: Growth inhibition of the OVCAR-3 human tumor cell line is measured as a screen for anti-cancer activity. Cells are grown in 96 well plates and exposed to the test compound for 48 hours. Compounds are tested at a single concentration, which is 10^-5 M for most compounds. The reported endpoint is percent growth (GI% or GIPRCNT), where numbers from 0 - 100% represent growth inhibition, and numbers from -100% - 0 represent cell death. For example, a value of 40 represents 60% growth inhibition. A value of 0 means no net growth occurred over the course of the experiment. A value of -40 indicates 40% of cells at the beginning of the experiment died by the end of the experiment. A value of -100 means all cells are dead at the end of the experiment.
NCI-60 Human Tumor Cell Lines Screen was performed using the standard one-dose NCI protocol, which is described in more detail at https://dtp.cancer.gov/discovery_development/nci-60/default.htm.
Compounds with GIPRCNT values below 10 were considered active. Activity score was based on GIPRCNT using the following formula: […]
Score is 0 for GIPRCNT values of 100 or above, 50 for GIPRCNT values of 0, and 100 for GIPRCNT values of -100.
`O=C1CCCCN1c1ccc(C2=NCCCN2)cc1`: the growth is 83.9%.

`O=C(NCCCCCCNC(=O)OCc1ccc2c(Cl)cc(Cl)c(O)c2n1)OCc1ccc2c(Cl)cc(Cl)c(O)c2n1`: the growth is -73.6% (active).

With `CN(C)c1ccc(CNCCO)cc1`, the growth is 104%.

In the case of `O=S(=O)(Nc1ccc2ccccc2c1)c1ccc(-c2cnc(C3CC3)o2)cc1`, the growth was 1.73% (active).

Take `C/C(=C(\c1ccc(OCCN2CCCCCC2)cc1)c1ccc(OC(=O)c2ccccc2)cc1)c1ccc(Cl)cc1`: the growth is 61.8%.

Take `C#CCOc1cccc(Nc2ncnc3c2ncn3C2CCN(C(=O)CCl)C2)c1` (stereo not given): the growth was -90.9% (active).

For `C=CN(C(=O)N1CCN(c2cc3c(cc2F)c(=O)c(C(=O)O)cn3C2CC2)CC1)c1nc(-c2ccc(Cl)cc2)cs1`, the growth is 53.9%.

As for `C=C(C)[C@@H]1CC[C@]2(COC3CCCCO3)CC[C@]3(C)[C@H](CC[C@@H]4[C@@]5(C)C=C(C=O)C(=O)C(C)(C)[C@@H]5CC[C@]43C)[C@@H]12` (stereo not given in full), the growth is -65.1% (active).

As for `COc1ccc(Cl)cc1Nc1nc(C(F)(F)F)ccc1C(=O)N/N=C/c1ccc([N+](=O)[O-])cc1`, the growth was -1% (active).

Take `Clc1cccc(C2Cc3cnccc3-c3[nH]c4ccncc4c32)c1` (stereo not given): the growth is 42.2%.

For `CC(=O)c1sc(-c2ccc(F)cc2)cc1O`, the growth was 109%.

Consider `c1cc(OCCN2CCCCC2)ccc1CNc1ccc2nc(CCC3CCCCC3)[nH]c2c1`, for which the growth is 48.4%.

Consider `COC(=O)Cn1c2c(c3c(OC)cccc31)C(=O)c1ccccc1-2`, for which the growth was 116%.

Consider `O=C(Cn1nc(-c2cccc3ccccc23)ccc1=O)NCc1cccc(Cl)c1`, for which the growth is 38.6% [50 µM].

On to `COc1ccc(CN2C(=O)OC(C)(COC(C)=O)C2=O)cc1` (stereo not given), for which the growth is 112%.

As for `CC1(C)CC[C@]23CC[C@]4(C)[C@H](CC[C@@H]5[C@@]6(C)C/C(=C/O)C(=O)C(C)(C)[C@@H]6CC[C@]54C)[C@H]2[C@H]1OC3`, the growth is 121%.

Regarding `CC(C)=CC(=O)N[C@H]1CC[C@]2(C)C3CC[C@]4(C)C(C(C)N(C)C)=CCC4C3CCC2[C@H]1O` (stereo not given in full), the growth is 31.2%.

Turning to `O=C1c2cccnc2C(=O)c2c1c(C(=O)OCCc1ccccn1)c1ccccn21`, the growth is -16.1% (active).

As to `C=C(C)[C@@H]1CC[C@]2(CO)CC[C@]3(C)[C@H](CC[C@@H]4[C@@](C)(CCCN)[C@H](C(=C)C)CC[C@]43C)[C@@H]12`, the growth is -61.7% (active).

Turning to `CC1=C2[C@@H](CC1)[C@]1(C)O[C@@](C3CCNCC3)(C[C@H]1OC(=O)CO)[C@H]2OC(=O)/C=C/c1ccccc1`, the growth was 93.9%.

For `CCn1cc(C(=O)O)c(=O)c2cc(F)c(N3CCN(CC(=O)Nc4ccccc4)C(C)C3)c(F)c21` (stereo not given), the growth was 104%.

For the compound `Cc1ccc(OCCOCCOCCOCCOCCOc2ccc(C)n(O)c2=S)c(=S)n1O`, the growth is 29.6%.

As for `Cc1nc(N/N=C/c2cn(-c3ccccc3)nc2-c2cc3ccccc3oc2=O)sc1N=Nc1ccccc1`, the growth was 92.1%.

Take `CC(=O)c1ccc(-n2cc(CN3CCN(c4cc5c(cc4F)c(=O)c(C(=O)O)cn5C4CC4)CC3)nn2)cc1`: the growth is 90.4%.

On to `CSc1nc(-c2ccco2)c(C#N)c(=O)n1C`, for which the growth was 104%.

On to `CNCCCNc1nc2ccccc2c2c(=O)c3cc(Cl)ccc3sc12`, for which the growth is 9.78% (active).

As to `O=C1/C(=C/c2c[nH]c(=O)[nH]c2=O)SC(=S)N1Cc1ccccc1`, the growth is 108%.

As to `Cc1ccc(OCCOCCOCCOc2ccc(C)n(O)c2=S)c(=S)n1O`, the growth is 15.9%.

In the case of `O=C1CCCC1[n+]1ccccc1` (stereo not given), the growth was 97.8%.

For the compound `N[C@@H]1CCC[C@H]1NCCCCN1C(=O)c2cccc3cc([N+](=O)[O-])cc(c23)C1=O`, the growth is 45.6%.

`COc1ccc(C2[C@@H](c3ccccc3)C(=O)N2c2cc(OC)c(OC)c(OC)c2)cc1F` (stereo not given in full): the growth was 9.25% (active).

Turning to `C=C(C)[C@@H]1CC[C@]2(C(=O)N3CCNCC3)CC[C@]3(C)[C@H](CC[C@@H]4[C@@](C)(CCC(=O)N5CCNCC5)[C@H](C(=C)C)CC[C@]43C)[C@@H]12`, the growth was 70.7%.

With `O=C(/C=C/c1ccccc1)c1ccc(-n2cc(CN3CCN(c4cc5c(cc4F)c(=O)c(C(=O)O)cn5C4CC4)CC3)nn2)cc1`, the growth is 91.5%.

As for `O=c1oc2ccccc2cc1-c1nn(-c2ccccc2)cc1-c1nn[nH]n1`, the growth is 114%.

For the compound `CN(C)CCC(=O)C1CC1`, the growth is 105%.

For the compound `Cn1cc(-c2csc(-c3cn(CCCN4CCOCC4)c4ccc(F)cc34)n2)c2cccnc21`, the growth is 77.6%.

`Nc1cc(C(=O)O)cc(-n2c(O)c(C=C3N=c4ccccc4=N3)sc2=S)c1`: the growth was 106%.

In the case of `COc1cc([C@@H](CCO)C[C@H](C)c2ccc3ccccc3c2)cc(OC)c1OC`, the growth was 8.71% (active).

`CCCCO[C@@H]1C=C2[C@H]3CC(C)(C)C(=O)C[C@]3(C(=O)O[C@@H]3O[C@H](CO[C@@H]4O[C@H](CO)[C@@H](OC5OC(C)C(O)C(O)C5O)[C@H](O)[C@H]4O)[C@@H](O)[C@H](O)[C@H]3O)CC[C@@]2(C)[C@]2(C)CC[C@H]3C(C)(C)C(=O)CC[C@]3(C)[C@@H]12` (stereo not given in full): the growth is 48.7%.

`N#Cc1nn(-c2cc(=O)[nH]c3ccc(Br)cc23)c(N)c1C#N`: the growth is 103%.

The values are drawn from PubChem BioAssay (NCI).
